Measured values from PubChem BioAssay (Tox21).
Unmarked numbers belong to inactive results. Inconclusive results are not listed. Where a call stands in place of a potency, no number is given. Activity calls are given as the source filed them. Unless noted, calls follow the shape of the dose curve; as a rule, active = well fitted curve in the direction sought with a large enough effect in the repeat runs; inconclusive = weak or mixed curves; inactive = no such curve, though single readings can be large; an effect the other way counts as inactive or inconclusive.

Tests used:
[1] = biological target: Estrogen receptor beta (Homo sapiens) (UniProt Q92731); test: qHTS assay to identify small molecule agonists of the estrogen receptor beta (ER-beta) signaling pathway (AID 1259377; active = well fitted activation curve with a large enough effect in the signal ratio in the repeat runs, not every such curve was filed as active; the % refers to the signal ratio)
Summary of the method: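 ER-beta-UAS-bla HEK293T cells in medium with 2% charcoal-stripped FBS were exposed to compounds for 16 h at 37C. Beta-lactamase reporter activity was read as fluorescence after 2 h with LiveBLAzer B/G FRET substrate at room temperature.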

[2] = biological target: Estrogen receptor beta (Homo sapiens) (UniProt Q92731); test: qHTS assay to identify small molecule antagonists of the estrogen receptor beta (ER-beta) signaling pathway (AID 1259378; active = well fitted inhibition curve with a large enough effect in the signal ratio in the repeat runs, not every such curve was filed as active; the % refers to the signal ratio)
Summary of the method: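 ER-beta-UAS-bla HEK293T (GripTite) cells in 2% charcoal-stripped FBS medium were preincubated 6 hr at 37C, dosed with compound, then stimulated with 1 nM E2 (final) for 16 hr; beta-lactamase reporter read by B/G FRET fluorescence after 2 hr substrate loading.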

[3] = qHTS assay to identify small molecule agonists of the androgen receptor (AR) signaling pathway in the presence of an antagonist - cell viability counter screen (AID 1259379);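 also: MDA-kb2 human breast cancer cells carrying an MMTV luciferase reporter; series mostly up to about 92 µM; nearly all actives have a fitted effect of over 25% in size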
Summary of the method: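 In MDA-kb2 cells (human breast carcinoma, MMTV-luciferase), compounds at 15 concentrations plus 3.0uM nilutamide; 16 hr, 37C, 0% CO2; CellTiter-Fluor fluorescence read for viability.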

[4] = qHTS assay to identify small molecule agonists of the estrogen receptor beta (ER-beta) signaling pathway - cell viability counter screen (AID 1259380); also: nearly all actives have a fitted effect of over 30% in size
Summary of the method: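 Viability of ER-beta-UAS-bla HEK293T cells was determined by CellTiter-Glo luminescence following 16 hr treatment with test compounds at 37C.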

[5] = qHTS assay to identify small molecule antagonists of the estrogen receptor beta (ER-beta) signaling pathway - cell viability counter screen (AID 1259382); also: series mostly up to about 92 µM; nearly all actives have a fitted effect of over 55% in size
Summary of the method: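 Tox21 10K library tested in qHTS format on ER-beta-bla HEK293T cells stimulated with 1nM E2; 16 hr treatment at 37C. Same-well CellTiter-Glo luminescence served as the cell viability measure.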

[6] = biological target: Estrogen receptor (Homo sapiens) (UniProt P03372); test: qHTS assay to identify small molecule agonists of the estrogen receptor alpha (ER-alpha) signaling pathway in the presence of an antagonist (AID 1259383; calls by dose curve; also: top concentration of the series differs between compounds; nearly all actives have a fitted effect of over 15% in size)
Summary of the method: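 In VM7Luc4E2 cells, 4,000 per well, compounds at 15 concentrations were co-incubated 22hr at 37C with 10.0nM final ICI-182,780. Luminescence from the stably transfected 4×ERE-luciferase reporter was recorded 30min after ONE-Glo addition.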

[7] = qHTS assay to identify small molecule agonists or antagonists of the thyroid stimulating hormone receptor (TSHR) signaling pathway - wild type cell line counter screen (AID 1259384; calls by dose curve)
Summary of the method: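 Wild-type HEK293 cells were plated 18 h at 37 C/5% CO2, pin-dosed with compound plus Ro20-1724 medium, held 30 min at room temperature, then given cAMP-d2 and anti-cAMP-cryptate; fluorescence was read after 1 h. Fifteen concentrations, triplicate.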

[8] = biological target: Thyrotropin receptor (Homo sapiens) (UniProt P16473); test: qHTS assay to identify small molecule antagonists of the thyroid stimulating hormone receptor (TSHR) signaling pathway (AID 1259385; calls by dose curve; also: nearly all actives have a fitted effect of over 20% in size)
Summary of the method: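 TSHR-HEK293 cells were plated and held 18 h at 37C/5% CO2, then given compound plus Ro20-1724 and stimulated with TSH at 1.5 ng/mL final. After 30 min at room temperature, cAMP was detected with cAMP-d2/anti-cAMP-cryptate (1 h) by fluorescence.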

[9] = qHTS assay to identify small molecule agonists of the estrogen receptor alpha (ER-alpha) signaling pathway in the presence of an antagonist - cell viability counter screen (AID 1259386);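 also: series mostly up to about 92 µM; cells exposed to compounds for 22 h at 37 °C before the viability read; nearly all actives have a fitted effect of over 30% in size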
Summary of the method: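 Fluorescent CellTiter-Fluor viability signal from VM7Luc4E2 cells, with the reagent added during the final hour of a 22hr compound exposure at 37C in the presence of 10.0nM ICI-182,780.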

[10] = biological target: Progesterone receptor (Homo sapiens) (UniProt P06401); test: qHTS assay to identify small molecule antagonists of the progesterone receptor (PR) signaling pathway (AID 1346795; active = well fitted inhibition curve with a large enough effect in the signal ratio in the repeat runs, not every such curve was filed as active; the % refers to the signal ratio)
Summary of the method: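 PR-UAS-bla HEK293T cells with beta-lactamase reporter under UAS control, in 2% charcoal-stripped FBS, treated with compounds plus 1 nM promegestone (R5020, final) for 16 hr at 37C. Read-out: FRET beta-lactamase substrate fluorescence after 2 hr at room temperature.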

[11] = qHTS assay to identify small molecule antagonists of the progesterone receptor (PR) signaling pathway - cell viability counter screen (AID 1346798); also: series mostly up to about 92 µM; nearly all actives have a fitted effect of over 50% in size
Summary of the method: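 PR-UAS-bla HEK293T cells, 3,000/well in 2% charcoal-stripped FBS medium, dosed with compounds plus R5020 agonist and incubated 16 h at 37C. Viability then measured in the same wells by CellTiter-Glo luminescence after 30 min at RT.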

[12] = qHTS assay to identify small molecule agonists of the progesterone receptor (PR) signaling pathway - cell viability counter screen (AID 1346799; calls by dose curve; also: nearly all actives have a fitted effect of over 45% in size)
Summary of the method: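 Counter screen in the PR-UAS-bla HEK293T wells (2% charcoal-stripped FBS, 16 h compound exposure at 37 C) after the bla read. CellTiter-Glo added, 30 min at room temperature, luminescence read as cell viability.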

[13] = qHTS assay to identify small molecule agonists of the TGF-beta/Smad signaling pathway - cell viability counter screen (AID 1346829); also: nearly all actives have a fitted effect of over 45% in size; also: potency is read from the fitted curve at half-maximal effect; as to activity change, negative = cytotoxicity: top concentration of the series differs between compounds
Summary of the method: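 In parallel with the Smad reporter read, viability of HEK 293T cells stably carrying SBE-bla is quantified by ATP luminescence following 5 hr compound treatment.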

[14] = qHTS assay to identify small molecule agonists of the TGF-beta/Smad signaling pathway (AID 1346859; active = well fitted activation curve with a large enough effect in the signal ratio in the repeat runs, not every such curve was filed as active; the % refers to the signal ratio; also: series mostly up to about 77 µM)
Summary of the method: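 SBE-bla HEK293T cells plated overnight, then compound exposure for 5 h at 37 C. Beta-lactamase reporter read with LiveBLAzer B/G FRET substrate after 2 h at room temperature, fluorescence at 405 nm excitation, 460/530 nm emission.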

[15] = biological target: Thyrotropin-releasing hormone receptor (Homo sapiens) (UniProt P34981); test: qHTS assay to identify small molecule antagonists of the thyrotropin-releasing hormone receptor (TRHR) signaling pathway (AID 1346877; active = well fitted inhibition curve with a large enough effect in the repeat runs, not every such curve was filed as active; also: series mostly up to about 51 µM)
Summary of the method: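 In this cell-based calcium flux format, HEK293 cells expressing TRHR received test compound for 5 min before the agonist TRH (1 nM final). Dye loading lasted 2 h at 37 °C.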

[16] = biological target: Thyrotropin-releasing hormone receptor (Homo sapiens) (UniProt P34981); test: qHTS assay to identify small molecule agonists of the thyrotropin-releasing hormone receptor (TRHR) signaling pathway (AID 1346891; calls by dose curve; also: series mostly up to about 58 µM)
Summary of the method: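 HEK293 cells expressing TRHR plated 18 h at 37 C/5% CO2, calcium dye-loaded 2 h at 37 C, then compound added (agonist mode); kinetic calcium fluorescence read 3 min at 1 s intervals; 15 concentrations in triplicate.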

[17] = Human pregnane X receptor (PXR) small molecule agonists, qHTS cell viability counter screen (AID 1346977); also: nearly all actives have a fitted effect of over 50% in size
Summary of the method: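 PXR-Luc HepG2 cells (2,000/well, 5% charcoal-stripped FBS) preincubated 5 hr, then exposed to compounds 24 hr at 37 C. Viability read in the same wells by CellTiter-Fluor fluorescence, reagent added at 23 hr, 1 hr incubation.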

[18] = qHTS assay to identify small molecule antagonists of the TGF-beta/Smad signaling pathway - cell viability counter screen (AID 1346824); also: nearly all actives have a fitted effect of over 50% in size
Summary of the method: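 SBE-bla HEK 293T cells were plated overnight at 37 C, then given compounds in DMSO plus TGF-beta1 (added as 0.25 ng/mL solution) for 5 hr. After the bla read, CellTiter-Glo was added to the same wells and luminescence read after 30 min at room temperature.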

[19] = biological target: Androgen receptor (Homo sapiens) (UniProt P10275); test: qHTS assay to identify small molecule agonists of the androgen receptor (AR) signaling pathway in the presence of an antagonist (AID 1259381; calls by dose curve; also: nearly all actives have a fitted effect of over 15% in size)
Summary of the method: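 Here, 15-concentration compound series were pin-transferred onto MDA-kb2 MMTV-luciferase cells already dosed with nilutamide (3.0uM final). After 16hr at 37C, ONE-Glo was added and luminescence read 30min later at room temperature.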

[20] = biological target: Progesterone receptor (Homo sapiens) (UniProt P06401); test: qHTS assay to identify small molecule agonists of the progesterone receptor (PR) signaling pathway (AID 1346784; calls by dose curve; also: nearly all actives have a fitted effect of over 30% in size)
Summary of the method: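 PR-UAS-bla HEK 293T cells (beta-lactamase reporter under UAS) in 2% charcoal-stripped FBS, dosed with 23 nL compound after 6 hr, incubated 16hr at 37C. LiveBLAzer B/G FRET substrate added, fluorescence read after 2 hours.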

Sequence of Thyrotropin-releasing hormone receptor (Homo sapiens) (P34981 whole entry, looked up): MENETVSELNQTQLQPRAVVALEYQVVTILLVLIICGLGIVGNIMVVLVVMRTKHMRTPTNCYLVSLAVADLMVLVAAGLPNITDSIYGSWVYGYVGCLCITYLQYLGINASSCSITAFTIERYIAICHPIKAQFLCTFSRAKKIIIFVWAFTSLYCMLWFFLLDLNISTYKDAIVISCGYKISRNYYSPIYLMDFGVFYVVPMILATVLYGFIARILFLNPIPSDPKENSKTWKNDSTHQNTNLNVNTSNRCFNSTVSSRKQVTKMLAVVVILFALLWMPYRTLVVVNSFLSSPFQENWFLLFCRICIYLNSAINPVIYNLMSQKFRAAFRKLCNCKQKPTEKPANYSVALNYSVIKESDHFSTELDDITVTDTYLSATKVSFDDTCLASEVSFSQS
Sequence of Progesterone receptor (Homo sapiens) (P06401 whole entry, looked up): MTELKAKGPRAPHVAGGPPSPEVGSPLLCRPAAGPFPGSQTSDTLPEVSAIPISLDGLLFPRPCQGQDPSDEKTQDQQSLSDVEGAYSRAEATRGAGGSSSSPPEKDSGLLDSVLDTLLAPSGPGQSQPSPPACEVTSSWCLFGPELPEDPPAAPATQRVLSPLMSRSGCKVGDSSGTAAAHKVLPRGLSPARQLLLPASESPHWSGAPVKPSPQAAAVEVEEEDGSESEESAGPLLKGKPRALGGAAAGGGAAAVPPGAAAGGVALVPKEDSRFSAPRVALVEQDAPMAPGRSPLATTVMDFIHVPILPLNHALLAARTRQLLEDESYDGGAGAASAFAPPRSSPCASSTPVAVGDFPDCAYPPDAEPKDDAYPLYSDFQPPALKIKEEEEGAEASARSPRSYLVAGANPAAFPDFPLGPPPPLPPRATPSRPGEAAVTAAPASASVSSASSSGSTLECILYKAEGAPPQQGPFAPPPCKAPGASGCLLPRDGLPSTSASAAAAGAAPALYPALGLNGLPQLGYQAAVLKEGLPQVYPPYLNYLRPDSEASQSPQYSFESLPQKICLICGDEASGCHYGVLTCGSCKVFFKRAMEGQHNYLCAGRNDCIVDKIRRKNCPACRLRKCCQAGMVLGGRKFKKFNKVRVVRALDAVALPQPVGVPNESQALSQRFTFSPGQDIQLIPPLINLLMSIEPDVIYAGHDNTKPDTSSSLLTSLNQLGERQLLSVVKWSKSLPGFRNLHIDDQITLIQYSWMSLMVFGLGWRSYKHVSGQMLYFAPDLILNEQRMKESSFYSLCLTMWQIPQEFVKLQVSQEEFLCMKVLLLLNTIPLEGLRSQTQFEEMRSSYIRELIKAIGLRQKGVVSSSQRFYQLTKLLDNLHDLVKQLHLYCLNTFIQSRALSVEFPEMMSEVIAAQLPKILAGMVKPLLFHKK
Sequence of Estrogen receptor (Homo sapiens) (P03372 whole entry, looked up): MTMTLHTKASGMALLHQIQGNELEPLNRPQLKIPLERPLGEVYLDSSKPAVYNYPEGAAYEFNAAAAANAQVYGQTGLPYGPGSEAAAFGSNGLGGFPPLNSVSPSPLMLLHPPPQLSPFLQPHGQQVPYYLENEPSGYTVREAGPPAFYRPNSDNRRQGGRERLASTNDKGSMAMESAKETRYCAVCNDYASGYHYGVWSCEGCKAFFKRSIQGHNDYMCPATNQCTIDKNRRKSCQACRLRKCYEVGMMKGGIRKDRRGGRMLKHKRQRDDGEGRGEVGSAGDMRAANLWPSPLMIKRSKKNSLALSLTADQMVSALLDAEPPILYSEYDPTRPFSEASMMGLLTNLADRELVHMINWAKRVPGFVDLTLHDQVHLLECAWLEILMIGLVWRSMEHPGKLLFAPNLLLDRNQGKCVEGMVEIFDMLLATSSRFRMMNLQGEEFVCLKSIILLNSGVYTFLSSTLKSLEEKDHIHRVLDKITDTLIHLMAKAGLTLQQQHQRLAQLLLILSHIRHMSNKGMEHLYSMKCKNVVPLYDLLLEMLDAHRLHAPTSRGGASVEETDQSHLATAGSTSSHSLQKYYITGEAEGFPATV
Sequence of Estrogen receptor beta (Homo sapiens) (Q92731 whole entry, looked up): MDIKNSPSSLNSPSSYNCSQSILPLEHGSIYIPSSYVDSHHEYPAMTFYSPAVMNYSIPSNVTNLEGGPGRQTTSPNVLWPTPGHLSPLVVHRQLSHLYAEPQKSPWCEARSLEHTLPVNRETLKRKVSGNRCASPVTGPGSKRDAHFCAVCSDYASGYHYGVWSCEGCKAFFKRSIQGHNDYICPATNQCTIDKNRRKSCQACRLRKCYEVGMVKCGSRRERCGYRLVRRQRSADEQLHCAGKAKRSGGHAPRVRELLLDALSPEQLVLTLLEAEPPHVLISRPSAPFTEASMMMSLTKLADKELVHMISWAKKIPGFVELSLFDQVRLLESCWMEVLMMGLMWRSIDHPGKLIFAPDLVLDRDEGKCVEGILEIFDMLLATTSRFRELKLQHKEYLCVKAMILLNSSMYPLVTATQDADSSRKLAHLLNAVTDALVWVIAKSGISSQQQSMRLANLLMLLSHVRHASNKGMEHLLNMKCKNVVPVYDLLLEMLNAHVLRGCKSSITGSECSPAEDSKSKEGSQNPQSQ
Sequence of Thyrotropin receptor (Homo sapiens) (P16473 whole entry, looked up): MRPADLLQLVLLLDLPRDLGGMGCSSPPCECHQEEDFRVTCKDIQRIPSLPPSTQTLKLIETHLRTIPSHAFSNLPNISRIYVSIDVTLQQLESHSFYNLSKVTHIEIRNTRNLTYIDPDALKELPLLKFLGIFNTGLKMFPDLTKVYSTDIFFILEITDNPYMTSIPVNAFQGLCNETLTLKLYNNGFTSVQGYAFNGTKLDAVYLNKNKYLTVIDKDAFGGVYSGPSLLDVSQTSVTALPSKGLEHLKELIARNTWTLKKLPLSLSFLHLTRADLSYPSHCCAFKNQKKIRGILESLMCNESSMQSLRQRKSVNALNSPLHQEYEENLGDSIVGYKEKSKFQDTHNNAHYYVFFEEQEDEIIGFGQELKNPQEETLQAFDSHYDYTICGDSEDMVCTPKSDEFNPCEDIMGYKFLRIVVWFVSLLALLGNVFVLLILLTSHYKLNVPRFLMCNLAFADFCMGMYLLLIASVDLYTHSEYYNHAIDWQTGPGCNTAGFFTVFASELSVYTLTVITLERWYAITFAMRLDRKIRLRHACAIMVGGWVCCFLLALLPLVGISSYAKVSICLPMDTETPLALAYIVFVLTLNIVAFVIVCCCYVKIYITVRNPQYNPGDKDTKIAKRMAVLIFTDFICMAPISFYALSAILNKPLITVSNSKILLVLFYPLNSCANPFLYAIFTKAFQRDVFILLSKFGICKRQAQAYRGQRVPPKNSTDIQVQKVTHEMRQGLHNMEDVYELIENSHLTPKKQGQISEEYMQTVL
Sequence of Androgen receptor (Homo sapiens) (P10275 whole entry, looked up): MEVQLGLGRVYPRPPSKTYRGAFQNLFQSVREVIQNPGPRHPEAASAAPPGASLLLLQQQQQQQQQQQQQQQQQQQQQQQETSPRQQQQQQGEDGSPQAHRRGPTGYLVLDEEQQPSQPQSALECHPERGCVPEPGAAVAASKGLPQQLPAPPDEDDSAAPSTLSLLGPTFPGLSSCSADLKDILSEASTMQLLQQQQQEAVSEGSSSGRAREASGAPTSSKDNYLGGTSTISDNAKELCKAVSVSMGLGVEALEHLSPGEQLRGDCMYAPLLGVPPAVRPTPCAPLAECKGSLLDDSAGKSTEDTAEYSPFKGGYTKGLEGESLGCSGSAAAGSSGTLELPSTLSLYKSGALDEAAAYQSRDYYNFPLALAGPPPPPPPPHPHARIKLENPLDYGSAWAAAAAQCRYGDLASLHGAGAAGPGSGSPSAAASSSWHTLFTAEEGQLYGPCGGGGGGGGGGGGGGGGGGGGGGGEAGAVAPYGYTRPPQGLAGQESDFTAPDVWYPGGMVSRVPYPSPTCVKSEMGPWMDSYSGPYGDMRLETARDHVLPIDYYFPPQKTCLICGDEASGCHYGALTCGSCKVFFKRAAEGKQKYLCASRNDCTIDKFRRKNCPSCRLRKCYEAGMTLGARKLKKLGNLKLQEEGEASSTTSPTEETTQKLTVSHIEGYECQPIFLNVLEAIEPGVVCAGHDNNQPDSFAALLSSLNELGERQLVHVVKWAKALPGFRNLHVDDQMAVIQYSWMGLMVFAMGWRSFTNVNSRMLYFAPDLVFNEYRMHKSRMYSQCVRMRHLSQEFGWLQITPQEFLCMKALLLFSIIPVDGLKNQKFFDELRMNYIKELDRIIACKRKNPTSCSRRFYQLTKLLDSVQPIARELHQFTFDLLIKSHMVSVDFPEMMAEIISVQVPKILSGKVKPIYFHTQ

CC1=CC[C@@H]2C[C@H]1C2(C)C
activation [1]: -1.23% [at 19 µM]
activity, negative = inhibition [2]: -3.84% [at 19 µM]
activity change, negative = cytotoxicity [3]: 0.221% [at 19 µM]
activity change, negative = cytotoxicity [4]: 5.66% [at 19 µM]
activity change, negative = cytotoxicity [5]: 4.03% [at 19 µM]
activation [6]: -0.899% [at 19 µM]
cAMP activity change [7]: -1.96% [at 18.9 µM, active compounds read high]
activity change, negative = inhibition [8]: 8.95% [at 19 µM]
activity change, negative = cytotoxicity [9]: 3.72% [at 19 µM]
activity change, negative = inhibition [10]: 6.78% [at 18.9 µM]
activity change, negative = cytotoxicity [11]: 0.83% [at 18.9 µM]
activity change, negative = cytotoxicity [12]: -14.1% [at 19 µM]
activity change, negative = cytotoxicity [13]: 7.86% [at 15.8 µM]
activation [14]: 0.129% [at 15.8 µM]
activity, negative = inhibition [15]: 3.09% [at 10.5 µM]
activation [16]: -0.516% [at 11.8 µM]
activity change, negative = cytotoxicity [17]: 1.01% [at 19 µM]

C=C(C)C(=O)OCCC(F)(F)C(F)(F)C(F)(F)C(F)(F)C(F)(F)C(F)(F)F
Potency [1]: inactive
Potency [2]: inactive
Potency [3]: inactive
Potency [4]: inactive
Potency [5]: inactive
Potency [6]: inactive
Potency [7]: inactive
Potency [8]: inactive
Potency [9]: inactive
Potency [10]: inactive
Potency [11]: inactive
Potency [12]: inactive
outcome [18]: inactive
Potency [13]: inactive
Potency [14]: inactive
outcome [15]: inactive
outcome [16]: inactive
Potency [17]: inactive

CC1CCC(C(C)CS)CC1S (stereo not drawn)
Potency [1]: inactive
Potency [2]: inactive
Potency [3]: inactive
Potency [4]: inactive
Potency [19]: inactive
Potency [5]: inactive
Potency [7]: inactive
Potency [9]: inactive
Potency [20]: inactive
Potency [10]: inactive
Potency [11]: inactive
Potency [12]: inactive
Potency [13]: 54.9 µM (active)
outcome [15]: inactive
outcome [16]: inactive
Potency [17]: inactive

CC(C)c1ccc(C#N)cc1
Potency [1]: inactive
Potency [2]: inactive
Potency [3]: inactive
Potency [4]: inactive
Potency [5]: inactive
Potency [6]: inactive
Potency [7]: inactive
Potency [8]: inactive
Potency [9]: inactive
Potency [11]: inactive
Potency [12]: inactive
outcome [18]: inactive
Potency [13]: inactive
Potency [14]: inactive
outcome [15]: inactive
outcome [16]: inactive
Potency [17]: inactive
